A selection: hits, their analogues and other compounds. The true share with any hit is near 17%.
DT40 TDP1 CPT: qHTS for Inhibitors of human tyrosyl-DNA phosphodiesterase 1 (TDP1): qHTS in cells in presence of CPT; chicken DT40 Tdp1-/-;hTDP1 cells + 20 nM CPT, ATP luminescence, 48 h; Potency, µM (titrated, usually from 46.2 µM), without a hit: at the top dose activity change, negative = growth inhibition, hits mostly inhibitors; actives 12% (n = 420,000); AID 686979, 2013; further: on the % scale 0 is the no-effect control and ±100 the full control effect; nearly all actives have a fitted effect of over 55% in size
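Chicken DT40 Tdp1-/- cells stably complemented with human TDP1 were seeded at 400 cells/well in medium containing 20 nM camptothecin, exposed to pin-transferred compounds, and grown at 37 °C for at least 48 hr. Viability was read as ATP luminescence.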
ATXN2 expr inh: Primary qHTS for Inhibitors of ATXN expression. HEK-293 ATXN2-luciferase reporter, luminescence, 24 h. Potency, µM (series often up to 57 µM), inactives show at the highest dose activity change, negative = inhibition, most hits filed as inhibitors. actives 0.72% (n = 360,000). AID 1745845, 2022; further: on the % scale 0 is the no-effect control and ±100 the full control effect; nearly all actives have a fitted effect of over 55% in size
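qHTS (up to 57 uM final) was run with 24 h compound exposure of reporter cells at 37 °C. Each well was multiplexed: SteadyGlo luminescence measured ATXN2-luciferase expression after a fluorogenic Gly-Phe-AFC viability readout (25 uM final).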
DT40 TDP1 no CPT: qHTS for Inhibitors of human tyrosyl-DNA phosphodiesterase 1 (TDP1): qHTS in cells in absence of CPT; Potency, µM (doses to about 46.2 µM), without a hit: top-dose activity change, negative = growth inhibition, usual class: inhibitors; actives 15% (n = 420,000); DT40 Tdp1-/- hTDP1 cells, no CPT, ATP luminescence, 48 h; further: on the % scale 0 is the no-effect control and ±100 the full control effect; nearly all actives have a fitted effect of over 55% in size
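A cellular qHTS used chicken DT40 cells lacking endogenous Tdp1 but carrying stably transfected human TDP1. Compounds were applied without camptothecin, and cell growth kinetics were judged by ATP-dependent luminescence after ≥48 hr.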
TGFb SMAD3 inh: qHTS for Inhibitors of TGF-b; actives 1.2% (n = 410,000); Potency, µM (titrated, usually from 46.1 µM), for inactives: at the top dose activity, negative = inhibition, hits mostly inhibitors; HepG2 CAGA-GFP TGF-b/SMAD3 reporter, GFP fluorescence, 18 h; TGF-beta stimulated, 500 pg/mL final; further: on the % scale 0 is the no-effect control and ±100 the full control effect; nearly all actives have a fitted effect of over 65% in size
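Using HEPG2 CAGA-GFP reporter cells at 1000 cells/well, we pinned test compounds, stimulated with recombinant TGF-beta (500 pg/mL final) and measured total well GFP after 18 h.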
S2 tox: Viability Counterscreen for Primary qHTS for Inhibitors of ATXN expression; S2 cells (HEK-293 line with an ATXN2-luciferase reporter) viability, CellTiter-Fluor protease fluorescence, 24 h; AID 651635, 2014; actives 0.49% (n = 400,000); Potency, µM (series often up to 56.7 µM), actives largely listed as cytotoxic; further: nearly all actives have a fitted effect of over 40% in size
HepG2 tox: qHTS for Inhibitors of TGF-b: Cytotox Counterscreen; actives 0.76% (n = 410,000); HepG2 CAGA-GFP viability, ATP luminescence, 18 h; Potency, µM (series often up to 46.1 µM), without a hit: at the top dose activity change, negative = cytotoxicity, most hits filed as cytotoxic
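CellTiter-Glo luminescence gave cytotoxicity after 18 hours at 37 degrees C. The cells were HepG2 CAGA-GFP in 1% FBS DMEM, stimulated with 500 pg/mL TGF-beta after compound addition. %Activity was normalised to no-cell wells (complete cell-killing) and DMSO (no toxicity), and curves were fitted and classified.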
The depositor's hits bear a star; i = inactive; ? = inconclusive; / = not tested or not shown; ! = a repeat was not active; [ ] = remark or other dose. The call rests on the fitted dose curve; in most records, active means well fitted curve in the direction sought with a large enough effect; inconclusive means small, poorly fitted or top-dose-only effect, or another doubt; inactive means no such curve, though single readings can be large; an effect the other way counts as inactive or inconclusive. Potency means the concentration at half of the fitted maximal effect.

SMILES | DT40 TDP1 CPT | ATXN2 expr inh | DT40 TDP1 no CPT | TGFb SMAD3 inh | S2 tox | HepG2 tox
CS(=O)(=O)c1nc(S(=O)(=O)c2ccc(Cl)cc2)c(N2CCOCC2)s1 | ? | -5.2% | ? | -15.5% | i | -0.7%
CCc1c(O)cc(O)c(C(=O)c2ccc(OCCN3CCOCC3)c(OC)c2)c1CC(=O)N(CCOC)CCOC | / | 1.09µM* | / | / | / | /
O=C(Cc1cccc2ccccc12)N/N=C/c1ccc2cccc(O)c2n1 | ? | ? | 14.6µM* | ? | i | -36.6%
CCN(CC)c1ccc2cc(-c3nc(-c4ccc(OC)cc4)cs3)c(=O)oc2c1 | ? | 18.2% | 14.6µM* | -70.0% | / | -0.3%
CCC(C)(C)n1nnnc1C(C(C)C)N(CCN1CCOCC1)Cc1cc2cccc(C)c2[nH]c1=O (stereo not given) | 18.4µM* | -2.3% | -25.2% | -11.9% | ? | -9.5%
CCCCCCCCCCCCCCCCn1cc[n+](C)c1 | 0.461µM* | 14.1µM*! | 0.461µM* | 11.2µM* | 20µM* | -102.6%
O=c1[nH]cc(CN2CCOCC2)c(=O)[nH]1 | -2.3% | 4.3% | -3.7% | 2.5% | i | -5.4%
CN(C)C(=O)NC(Nc1ccc(Cl)cc1Cl)C(Cl)(Cl)Cl (stereo not given) | ? | -24.2% | 18.4µM* | ? | i | -23.1%
CC(C)c1ccc(OCc2cc(=O)n3c(-c4ccccc4)csc3n2)cc1 | ? | 7.9% | 25.9µM* | -6.0% | i | 1.5%
CNC(=O)c1ccsc1NC(=O)c1ccc2c(c1)CCCC2 | ? | -4.3% | ? | ? | ? | -67.5%
CSc1ccc(CCNC(=O)c2ccc(-n3c(C)cc4c3CCC(C)C4)cc2)cc1 (stereo not given) | 2.9% | / | -9.0% | -0.4% | / | 0.7%
Fc1ccccc1CNC(=S)Nc1cccc(C(F)(F)F)c1 | ? | -20.6% | 23.1µM* | ? | i | -37.8%
COc1ccc(N(CC(O)Cn2c3ccccc3c3ccccc32)S(=O)(=O)c2ccccc2)cc1 (stereo not given) | ? | -5.6% | ? | ? | i | -33.9%
CCCn1cc(S(=O)(=O)c2ccc(C)c(C)c2)c(=O)c2cc(F)c(N3CCC(C)CC3)cc21 | 5.1% | / | -23.4% | -21.8% | / | 5.7%
COC(=O)c1nc(NC(=S)NC(=O)c2cccs2)sc1C | -22.8% | 17.2% | -24.9% | 11.7% | i | -12.2%
CC1CN(CCC(=O)N2CCCC(C(=O)c3nccn3C)C2)Cc2cc(Cl)ccc2O1 (stereo not given) | 23.2%[9.04 µM] | / | -18.3% | / | i | /
O=C1C2C(c3cccc(/C=C/c4ccccc4)c3)CC=CC2C(c2ccc(C(F)(F)F)cc2)N1Cc1ccccc1 (stereo not given) | 14.6µM* | 13.2% | ? | -11.2% | i | 3.6%
COc1ccccc1C(=O)NCC1(c2ccccc2)CCCC1 | 16.4µM* | -13.4%[11.3 µM] | ? | ? | i | -19.1%
O=C(COc1ccc(Cl)cc1)Nc1nnc(S(=O)(=O)N2CCc3ccccc32)s1 | ? | / | 18.4µM* | ? | / | -31.4%
Cc1ccc2oc(=O)c3cc(C(=O)NCCN4CCN(C)CC4)sc3c2c1 | 23.1µM* | 3.7% | ? | -3.5% | i | -16.8%
COc1cccc(C(=O)OCC(=O)NC23CC4CC(CC(C4)C2)C3)c1 | -10.8% | -0.5% | -8.1% | 3.0% | ? | 10.5%
CC[n+]1c(C=C2C=C(C)OC(C)=C2)sc2ccccc21 | 0.0052µM* | 10.6µM* | 0.0326µM* | -24.6% | ? | -25.6%
CCOC1=C2CN(S(=O)(=O)c3ccc(C)cc3)[C@H](c3ccccc3)C[C@@H]2N(S(=O)(=O)c2ccc(Br)cc2)[C@H](c2ccccc2)C1 | ? | -23.4% | 11.6µM* | -5.0% | i | 1.1%
COc1ccc(/C=C(\NC(=O)c2cccs2)C(=O)NC(C)(C)C)cc1OC | 2.4% | / | -5.1% | -15.9% | i | -12.5%
CC(NC(=O)COC(=O)c1nc(Cl)ccc1Cl)c1ccccc1 (stereo not given) | 4.8% | -9.7% | 0.9% | -4.9% | i | 0.2%
SMILES | DT40 TDP1 CPT | ATXN2 expr inh | DT40 TDP1 no CPT | TGFb SMAD3 inh | S2 tox | HepG2 tox
Cc1cccc(OCc2ccccc2)n1 | -1.5% | 1.3% | -9.6% | 18.7% | i | 7.9%
CC(C)(C)c1ccc(S(=O)(=O)NC(=O)C2(C)CCN2C(=O)C2(c3ccccc3)CC2)cc1 (stereo not given) | -8.9% | 4.5% | -7.2% | -7.9% | i | -1.6%
O=C(O)C1CC=CCC1C(=O)NCCCN1CCCC1=O (stereo not given) | -13.9% | -1.8% | 13.4% | 23.1% | i | 6.7%
COc1ccc(CN2C(=O)c3cccnc3C2=O)cc1S(=O)(=O)N1CCOc2ccc(C)cc21 | -0.6% | / | -1.7% | -5.7% | / | 8.4%
COc1cc(/C=N\NC(=O)c2ccccc2F)ccc1Oc1ccc([N+](=O)[O-])cn1 | 4.61µM* | ? | 4.61µM* | -24.7% | ? | 3.2%
CC1(C(=O)NCc2cccs2)Cc2c(-c3ccccc3)ccnc2O1 (stereo not given) | 5.8µM* | -13.7% | 6.51µM* | 11.6% | i | -10.7%
O=C(N/C(=C/c1cccnc1)C(=O)N1CCOCC1)c1ccccc1F | -5.1% | -18.8% | 15.1% | 12.1% | ? | -0.1%
Cc1ccc(OCC(=O)NNC(=S)NC(=O)C(C)(C)C)c(Br)c1 | ? | ? | 18.4µM* | ? | i | -22.6%
Cc1ccc(NC(=O)C2CCCN(c3ncnc4onc(-c5ccc(F)cc5)c34)C2)c(Cl)c1 (stereo not given) | ? | 4.6% | ? | ? | i | -1.8%
COc1ccc(Br)cc1/C=N/NC(=O)CNC(=O)/C=C/c1ccccc1 | 16.4µM* | -31.2% | 13µM* | ? | i | -24.6%
O=C(CNC(=O)c1ccc(F)cc1)N/N=C/c1cccnc1 | 0.5% | -7.1% | -8.2% | 28.2% | i | 13.2%
CCNS(=O)(=O)c1ccc(CCC(=O)N2CCN(c3cccc(Cl)c3)CC2)cc1 | ? | -5.1% | 23.1µM* | 0.0% | i | -2.1%
O=C(O)c1ccc(S(=O)(=O)c2ccc3c(c2)C(=O)N(c2ccccc2[N+](=O)[O-])C3=O)cc1 | -1.8% | -2.0% | -11.5% | -2.4% | i | -1.1%
CNS(=O)(=O)c1cn(CC(=O)N2CCN(c3ccc(OC)cc3)CC2)cc1S(=O)(=O)NC | -21.0% | / | ? | 0.0% | / | -9.1%
Cc1cc(C)c2[nH]c(O)c(N=NC(=S)NCC3CCCO3)c2c1 (stereo not given) | 6.51µM* | -4.9% | 6.51µM* | 0.0% | i | -8.5%
CN1C(C(=O)N2CCc3ccccc3C2)=CC(c2ccc(F)cc2)=NS1(=O)=O | ? | / | 25.9µM* | ? | i | -30.5%
COc1ccc([C@H]2C[C@@H](O)[C@H](n3cc(-c4ccc(F)cc4)nn3)CN2C(=O)C2CCCCC2)cc1 | ? | 1.5% | ? | 0.6% | ? | -1.3%
